According to ChEMBL document CHEMBL2218924, “A broad activity screen in support of a chemogenomic map for kinase signalling research and drug discovery” (Biochem J, 2013):

target: T1, Protein kinase C epsilon type (Homo sapiens) (UniProt Q02156); conditions: at 1 µM
T1 sequence (whole entry): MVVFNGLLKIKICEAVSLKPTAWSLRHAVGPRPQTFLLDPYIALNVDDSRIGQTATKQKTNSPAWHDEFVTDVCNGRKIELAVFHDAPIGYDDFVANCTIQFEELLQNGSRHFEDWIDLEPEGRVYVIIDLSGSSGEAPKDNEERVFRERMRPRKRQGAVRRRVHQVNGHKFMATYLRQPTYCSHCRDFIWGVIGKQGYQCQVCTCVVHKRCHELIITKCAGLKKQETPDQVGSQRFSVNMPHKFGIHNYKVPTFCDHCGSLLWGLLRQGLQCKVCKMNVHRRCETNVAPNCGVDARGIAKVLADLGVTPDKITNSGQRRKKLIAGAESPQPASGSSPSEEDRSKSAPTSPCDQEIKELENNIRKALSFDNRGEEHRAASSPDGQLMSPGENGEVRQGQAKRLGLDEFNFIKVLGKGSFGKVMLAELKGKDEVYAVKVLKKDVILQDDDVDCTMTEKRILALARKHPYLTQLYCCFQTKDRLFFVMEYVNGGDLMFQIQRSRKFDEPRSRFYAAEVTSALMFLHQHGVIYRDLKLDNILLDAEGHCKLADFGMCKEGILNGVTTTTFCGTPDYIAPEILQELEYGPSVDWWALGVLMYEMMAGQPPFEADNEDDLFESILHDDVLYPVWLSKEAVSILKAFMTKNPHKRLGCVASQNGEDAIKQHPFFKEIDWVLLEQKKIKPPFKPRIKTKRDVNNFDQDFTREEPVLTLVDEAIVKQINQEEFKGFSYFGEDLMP

Question: How did the residual activity turn out when `Oc1ccc(Nc2nc(-c3ccc(Cl)cc3)cs2)cc1` was run?
Answer: The residual activity was 115%.

Question: Which residual activity does the source give for `Nc1nc(Nc2ccc(S(N)(=O)=O)cc2)nn1C(=S)Nc1c(F)cccc1F` here?
Answer: Its residual activity is 30%.

Question: With `CO[C@H]1[C@@H](OC)C[C@H](C)[C@@H](OC)C2=CC(=O)C=C(NC(=O)/C(C)=C/C=C/[C@H](OC)[C@@H](OC(N)=O)/C(C)=C/[C@@H]1C)C2=O` as the compound, how does the residual activity read?
Answer: Its residual activity is 100%.

Question: `CCC(=O)Nc1ccc2ncnc(Nc3cccc(Br)c3)c2c1` was tested. Which residual activity did it give?
Answer: Its residual activity is 79%.

Question: How did the residual activity turn out when `CC(=O)c1ccc(N2CCOCC2)cc1O` was run?
Answer: Its residual activity is 91%.

Question: Which residual activity does the source give for `c1ccc(-c2n[nH]cc2-c2ccnc3ccccc23)nc1` here?
Answer: The residual activity was 74%.

Question: Which residual activity does the source give for `Cc1cccc(-c2[nH]c(C(C)(C)C)nc2-c2ccc3c(c2)OCO3)n1` here?
Answer: Its residual activity is 80%.

Question: Which residual activity does the source give for `NC(=O)c1ccc2[nH]c(-c3ccc(Oc4ccc(Cl)cc4)cc3)nc2c1` here?
Answer: Its residual activity is 95%.

Question: How did the residual activity turn out when `COc1cc2ncnc(Nc3ccc(NC(=O)c4ccccc4)cc3)c2cc1OC` was run?
Answer: The residual activity was 93%.

Question: For `Cn1cnc2cc3c(Nc4cccc(Br)c4)ncnc3cc21`, which residual activity is on record?
Answer: Its residual activity is 86%.

Question: For `COc1cc2ncnc(Nc3ccc(Oc4ccccc4)cc3)c2cc1OC`, which residual activity is on record?
Answer: The residual activity was 85%.

Question: How did the residual activity turn out when `O=c1cc(-c2cccc3c2Sc2ccccc2S3)oc(N2CCOCC2)c1` was run?
Answer: The residual activity was 91%.

Question: For `C[C@@H](N)[C@H]1CC[C@H](C(=O)Nc2ccncc2)CC1`, which residual activity is on record?
Answer: Its residual activity is 71%.

Question: For `O=C(Nc1cccc(Nc2cc(Nc3cccc(C(F)(F)F)c3)ncn2)c1)C1CC1`, which residual activity is on record?
Answer: Its residual activity is 90%.

Question: For `COc1cc2ncnc(Nc3ccc(O)c(Br)c3)c2cc1OC`, which residual activity is on record?
Answer: The residual activity was 89%.

Question: How did the residual activity turn out when `N#CC(C#N)=C(N)/C(C#N)=C/c1ccc(O)cc1` was run?
Answer: Its residual activity is 95%.

Question: `N#Cc1cnc2cnc(NCc3cccnc3)cc2c1Nc1ccc(F)c(Cl)c1` was tested. Which residual activity did it give?
Answer: Its residual activity is 81%.

Question: For `O=c1c2ccccc2[nH]c(=S)n1CCN1CCC(=C(c2ccc(F)cc2)c2ccc(F)cc2)CC1`, which residual activity is on record?
Answer: Its residual activity is 91%.

Question: How did the residual activity turn out when `Oc1ccc(-c2nc(-c3ccc(F)cc3)c(-c3ccncc3)[nH]2)cc1` was run?
Answer: The residual activity was 122%.

Question: For `CN(C)c1ccc(/C=C2\C(=O)Nc3ccccc32)cc1`, which residual activity is on record?
Answer: The residual activity was 120%.

Question: Which residual activity does the source give for `Cn1cc(/C=C2\C(=O)Nc3ccc(S(N)(=O)=O)cc32)c2ccccc21` here?
Answer: The residual activity was 90%.

Question: How did the residual activity turn out when `Nc1n[nH]c2nnc(-c3c(-c4ccccc4)nn4ccccc34)cc12` was run?
Answer: Its residual activity is 101%.

Question: `Ic1cccc(CSc2nnc(-c3ccncc3)o2)c1` was tested. Which residual activity did it give?
Answer: The residual activity was 88%.

Question: `CO[C@H]1C[C@@H]2CC[C@@H](C)[C@@](O)(O2)C(=O)C(=O)N2CCCC[C@H]2C(=O)O[C@H]([C@H](C)C[C@@H]2CC[C@@H](O)[C@H](OC)C2)CC(=O)[C@H](C)/C=C(\C)[C@@H](O)[C@@H](OC)C(=O)[C@H](C)C[C@H](C)/C=C/C=C/C=C/1C` was tested. Which residual activity did it give?
Answer: The residual activity was 81%.

Question: For `CC(=O)O/N=C1\C(=C2\C(=O)Nc3cc(Br)ccc32)Nc2ccccc21`, which residual activity is on record?
Answer: Its residual activity is 107%.

Question: With `COc1ccc(S(=O)(=O)N(CCO)c2ccccc2CN(C)C/C=C/c2ccc(Cl)cc2)cc1` as the compound, how does the residual activity read?
Answer: The residual activity was 106%.

Question: `Cc1ccc(NC2=CC(=O)c3sc(C)nc3C2=O)cc1` was tested. Which residual activity did it give?
Answer: Its residual activity is 87%.

Question: With `CCN(CC)CCCCN1c2ccccc2Oc2ccc(Cl)cc21` as the compound, how does the residual activity read?
Answer: The residual activity was 84%.

Question: How did the residual activity turn out when `COc1ccc(CNc2nc(N(CCO)CCO)nc3c2ncn3C(C)C)cc1` was run?
Answer: Its residual activity is 115%.

Question: With `CO[C@@H]1[C@H](N(C)C(=O)c2ccccc2)C[C@H]2O[C@]1(C)n1c3ccccc3c3c4c(c5c6ccccc6n2c5c31)C(=O)NC4` as the compound, how does the residual activity read?
Answer: The residual activity was 42%.

Question: How did the residual activity turn out when `COc1ccc(OC)c2c(=S)c3ccccc3[nH]c12` was run?
Answer: Its residual activity is 98%.

Question: How did the residual activity turn out when `CC(C)n1cnc2c(NCc3ccccc3)nc(NCCCO)nc21` was run?
Answer: The residual activity was 91%.
